Where a name gives a salt, the structure may show the parent alone. ± gives the standard deviation of the averaged measurements.
test system: mESC LDLR-Dup GFP reporter (SpCas9 MH-deletion repair); assay: fraction of GFP+ cells relative to DMSO control (fold change); higher = more MH-deletion repair to in-frame LDLR (or more editing); conditions: 2 µM; 7 days post-transfection

Compared with `Nc1nc2n[nH]nc2c(=O)[nH]1` [Azaguanine-8], `Nc1nc(OCC2CCCCC2)c2[nH]cnc2n1` is lower in “fraction of GFP+ cells” value: 1.43 ± 0.23 for the first, 0.88 ± 0.14 for the second.

`CCc1ccc(CCOc2ccc(CC3SC(=O)NC3=O)cc2)nc1` (centres undefined) [Pioglitazone HCl] and `Cc1nc(N(C)C(=O)Cc2ccc(-c3ccccn3)cc2)sc1S(N)(=O)=O` [Pritelivir (BAY 57-1293)] are within error of each other in “fraction of GFP+ cells” value: 1.11 ± 0.13 for the first, 1.01 ± 0.22 for the second.

`C/C(=C\C(=O)OCCCCCCCCC(=O)O)C[C@@H]1OC[C@H](C[C@@H]2O[C@H]2[C@@H](C)[C@H](C)O)[C@@H](O)[C@H]1O` [Mupirocin] and `Nc1ncnc2c1ncn2[C@@H]1O[C@H](CO)[C@@H](O)[C@H]1O` [Adenosine] are within error of each other in “fraction of GFP+ cells” value: 1.12 ± 0.3 for the first, 1.04 ± 0.13 for the second.

First: CCn1cc(-c2ccnc3[nH]c(-c4cccc(CN(C)C)c4)cc23)c(-c2ccc(NC(=O)N(C)C)cc2)n1
Second: COCCCc1sc(-c2ccccc2)nc1C(=O)Nc1ccccc1-c1nc2cc(CN3CCCC3)cnc2s1
The “fraction of GFP+ cells” value of the first is lower: 0.251 ± 0.13 for the first, 1.15 ± 0.33 for the second.

`O=C(NCCS(=O)(=O)c1ccc(C(F)(F)F)cn1)c1ccc(Cl)cc1` and `CC(ONC(=O)c1cc(C(F)(F)F)cc(C(F)(F)F)c1)C(=O)Nc1ccc(Cl)cc1` (centres undefined) are within error of each other in “fraction of GFP+ cells” value: 1.39 ± 0.63 for the first, 0.994 ± 0.12 for the second.

Compared with `C=CC(=O)N1C/C(=C\c2ccc([N+](=O)[O-])cc2)C(=O)/C(=C/c2ccc([N+](=O)[O-])cc2)C1`, `O=C(Nc1ccccc1)c1cc([N+](=O)[O-])ccc1Cl` is higher in “fraction of GFP+ cells” value: 0.723 ± 0.13 for the first, 1.96 ± 0.34 for the second.

Going from `Cc1cccc(Nc2cc(Cl)nc(SCC(=O)O)n2)c1C` to `CC(C)[C@H](CO)Nc1nc(Nc2cccc(Cl)c2)c2ncn(C(C)C)c2n1` [Purvalanol A], the “fraction of GFP+ cells” value falls from 1.56 ± 0.58 to 0.716 ± 0.095.

First: CCCC(CCC)C(=O)O [Divalproex Sodium]
Second: Cc1ccc(C)c(OCCCC(C)(C)C(=O)O)c1 [Gemfibrozil]
The “fraction of GFP+ cells” value of the first is lower: 0.742 ± 0.1 for the first, 1.46 ± 0.29 for the second.

Compared with `CCN(CC)CCCC(C)Nc1ccnc2cc(Cl)ccc12` (centres undefined) [Chloroquine Phosphate], `Cc1n[nH]c2ncc(C(=O)N3CCC[C@H]3c3ccc(Cl)cc3)cc12` is higher in “fraction of GFP+ cells” value: 0.703 ± 0.14 for the first, 1.35 ± 0.069 for the second.

Compared with `CNNCc1ccc(C(=O)NC(C)C)cc1` [Procarbazine HCl], `CC(C)(Oc1ccc(C(=O)c2ccc(Cl)cc2)cc1)C(=O)O` [Fenofibric acid] is higher in “fraction of GFP+ cells” value: 1.04 ± 0.053 for the first, 2.08 ± 0.55 for the second.

`NC(=O)NO` [Hydroxyurea] and `O=NN(CCCl)C(=O)NCCCl` [Carmustine] are within error of each other in “fraction of GFP+ cells” value: 0.829 ± 0.24 for the first, 1 ± 0.078 for the second.

Going from `O=NN(CCCl)C(=O)NC1CCCCC1` [Lomustine] to `O=c1[nH]c(=O)n(C2CC(O)C(CO)O2)cc1Br` (centres undefined) [Bromodeoxyuridine (BrdU)], the “fraction of GFP+ cells” value rises from 1.11 ± 0.11 to 1.79 ± 0.2.

`C[C@@H](CN1CC(=O)NC(=O)C1)N1CC(=O)NC(=O)C1` [Dexrazoxane HCl (ICRF-187, ADR-529)] and `CCn1cc(C(=O)O)c(=O)c2cc(F)c(N3CCNCC3)cc21` [Norfloxacin] are within error of each other in “fraction of GFP+ cells” value: 1.05 ± 0.24 for the first, 1.01 ± 0.13 for the second.

`C[C@H]1COc2c(N3CCN(C)CC3)c(F)cc3c(=O)c(C(=O)O)cn1c23` [Levofloxacin hydrate] and `COc1cc(N2CCN(C)CC2)ccc1Nc1nccc(-c2cn(C)c3cnccc23)n1` are within error of each other in “fraction of GFP+ cells” value: 0.935 ± 0.12 for the first, 0.577 ± 0.5 for the second.

`O=C(NCc1cccc(O)c1)Nc1nc(-c2ccncc2)cs1` and `O=C(O)COc1ccc(Br)cc1C=C1SC(=S)N(Cc2cccnc2)C1=O` [Skp2 inhibitor C1 (SKPin C1)] are within error of each other in “fraction of GFP+ cells” value: 1.11 ± 0.49 for the first, 0.783 ± 0.085 for the second.

`O=c1ccc2cc3ccoc3cc2o1` [Psoralen] and `CN(C)CCNC(=O)c1cccn2c(=O)c3cc4ccccc4cc3nc12` are within error of each other in “fraction of GFP+ cells” value: 1.11 ± 0.41 for the first, 1.06 ± 0.28 for the second.

`C[C@]1(c2nc3c(C(N)=O)cccc3[nH]2)CCCN1` [Veliparib (ABT-888)] and `C/C(=C\C(=O)Nc1ccccc1C(=O)O)c1ccc2ccccc2c1` are within error of each other in “fraction of GFP+ cells” value: 0.657 ± 0.19 for the first, 0.984 ± 0.45 for the second.

Compared with `Nc1nc(F)nc2c1ncn2[C@@H]1O[C@H](CO)[C@@H](O)[C@@H]1O` [Fludarabine], `CN(Cc1cnc2nc(N)nc(N)c2n1)c1ccc(C(=O)N[C@@H](CCC(=O)O)C(=O)O)cc1` [Methotrexate] is higher in “fraction of GFP+ cells” value: 0.867 ± 0.35 for the first, 1.53 ± 0.28 for the second.

Going from `CO[C@H]1/C=C/O[C@@]2(C)Oc3c(C)c(O)c4c(O)c(c5c(nc6cc(C)ccn65)c4c3C2=O)NC(=O)/C(C)=C\C=C\[C@H](C)[C@H](O)[C@@H](C)[C@@H](O)[C@@H](C)[C@H](OC(C)=O)[C@@H]1C` [Rifaximin] to `CO[C@H]1/C=C/O[C@@]2(C)Oc3c(C)c(O)c4c(O)c(c(/C=N/N5CCN(C)CC5)c(O)c4c3C2=O)NC(=O)/C(C)=C\C=C\[C@H](C)[C@H](O)[C@@H](C)[C@@H](O)[C@@H](C)[C@H](OC(C)=O)[C@@H]1C` [Rifampin], the “fraction of GFP+ cells” value rises from 0.938 ± 0.38 to 2.38 ± 0.52.

With `N#Cc1c(Oc2ccc(F)c(NC(=O)Cc3cccc(C(F)(F)F)c3)c2)ccc2nc(NC(=O)C3CC3)sc12` the “fraction of GFP+ cells” value was 0.727 ± 0.25.

Source: the supplement of paper PMC8387472
